High-throughput results deposited in PubChem by Corson Lab, School of Medicine, Indiana University.
Only a selection was taken, and hits are over-represented in it overall.
FECH inh: inhibitors of human ferrochelatase, primary screen, biochemical, purified FECH, Ni-mesoporphyrin absorbance; Ferrochelatase, mitochondrial (Homo sapiens), P22830; Ni-mesoporphyrin absorbance 550 nm; calls only at 10 µM (by protocol); 20,000 tested, 3.3% active;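 active means enzyme reaction rate more than 3 SD below the solvent-only control wells on the same plate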;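 further: lower slope than DMSO wells means FECH inhibition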
Target sequence (P22830 whole entry, looked up): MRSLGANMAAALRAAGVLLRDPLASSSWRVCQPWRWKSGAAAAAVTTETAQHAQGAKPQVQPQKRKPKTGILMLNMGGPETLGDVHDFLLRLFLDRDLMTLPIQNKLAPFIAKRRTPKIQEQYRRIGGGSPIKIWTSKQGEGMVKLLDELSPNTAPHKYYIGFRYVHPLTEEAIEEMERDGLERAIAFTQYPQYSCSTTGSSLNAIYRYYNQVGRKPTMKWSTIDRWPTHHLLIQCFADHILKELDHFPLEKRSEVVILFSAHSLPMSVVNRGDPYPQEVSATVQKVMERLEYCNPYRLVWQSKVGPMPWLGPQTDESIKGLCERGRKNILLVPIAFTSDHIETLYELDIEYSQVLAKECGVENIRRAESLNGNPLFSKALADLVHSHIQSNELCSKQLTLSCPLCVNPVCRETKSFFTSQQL
An asterisk follows results filed as active.

Results for O=C(CN1CCCN(Cc2cccc(F)c2)S1(=O)=O)Nc1ccccc1 ?
FECH inh: inactive

What do the screens show for `Cc1nnc2n1CCN(C(=O)c1cn(-c3ccccc3)nn1)CC2`?
FECH inh: inactive

How did Cc1cccc(N(Cc2nc3nc(C)cc(C)n3n2)C(=O)c2ccc(F)cc2)c1 do in these assays?
FECH inh: active

How did CC(C)n1cnc2nc(CSc3ccccc3NC(=O)c3ccc(Br)cc3)cc(=O)n21 do in these assays?
FECH inh: inactive

How did Cc1ccc(-c2cc(C(=O)Nc3ccc(S(N)(=O)=O)cc3)no2)cc1C do in these assays?
FECH inh: active

What do the screens show for `CCc1ccc2c(c1)-c1ccccc1S(=O)(=O)N2CC(=O)NCCCn1ccnc1`?
FECH inh: active

How did O=C(NC[C@@H]1C[C@@H]2C=C[C@H]1C21CC1)C1CCN(Cc2ccco2)CC1 do in these assays?
FECH inh: inactive

How did CN(C)CCn1c(=O)c2cnc(-c3ccc(Cl)cc3)nc2n(C)c1=O do in these assays?
FECH inh: inactive

What do the screens show for `Cn1cnc(S(=O)(=O)Nc2ccc(S(N)(=O)=O)cc2)c1`?
FECH inh: inactive

Results for CCOc1c(NCc2ccc(OC)cc2)c(=O)c1=O ?
FECH inh: inactive

What do the screens show for `Cc1ccc(C2=CC(c3ccccc3Cl)n3nc(NC(=O)c4cccnc4)nc3N2)cc1` (stereo not drawn)?
FECH inh: active

How did Cc1ccc(CN2c3ccccc3-c3nc(SCC(=O)Nc4cc(Cl)ccc4C)ncc3S2(=O)=O)cc1 do in these assays?
FECH inh: inactive

Results for CCc1cc(Sc2ccccc2NC(=O)c2ccc(C(C)(C)C)cc2)n2ncnc2n1 ?
FECH inh: inactive

How did CCS(=O)(=O)N1CCN(c2cc(-c3cccc(C)c3)ncn2)CC1 do in these assays?
FECH inh: active

How did Cc1cccc(N(Cc2nc3nc(C)cc(C)n3n2)C(=O)c2ccco2)c1 do in these assays?
FECH inh: inactive

What do the screens show for `COc1ccccc1-c1nc(Cn2c(=O)c3cnc(-c4ccc(C)cc4)nc3n(C)c2=O)c(C)o1`?
FECH inh: active

What do the screens show for `CC(c1cccc(-c2ccc3nc[nH]c3c2)c1)N(C)C` (stereo not drawn)?
FECH inh: inactive

What do the screens show for `CCOc1ccccc1-c1nc(Cn2c(=O)c3cnc(-c4ccc(C)cc4)nc3n(C)c2=O)c(C)o1`?
FECH inh: inactive

What do the screens show for `COC(=O)c1ccc(Cn2ccnc2-c2nccn2C(C)C)cc1`?
FECH inh: inactive

What do the screens show for `Cn1c(=O)c(C(=O)N2CCN(c3ncccn3)CC2)nc2ccccc21`?
FECH inh: inactive

What do the screens show for `CCCn1ncc(C(=O)NCCC2CN(C)CCO2)c1C` (stereo not drawn)?
FECH inh: inactive

What do the screens show for `CCc1cccc(NC(=O)Cn2nc(N3CCN(c4ccc(F)cc4)CC3)ccc2=O)c1`?
FECH inh: inactive

What do the screens show for `COc1ccc(S(=O)(=O)N2CCC(n3c(C(F)(F)F)nc4cccnc43)CC2)cc1OC`?
FECH inh: active

How did CC(C)CCNC(=O)c1nc[nH]c1C(=O)N1CCN(Cc2ccccc2)CC1 do in these assays?
FECH inh: inactive

Results for O=C(O)c1ccc(CN2CC(=O)N3CSCC3C2=O)cc1 (stereo not drawn) ?
FECH inh: inactive

How did CCS(=O)(=O)N1CCN(Cc2nc3cccnc3n2-c2cc(C)cc(C)c2)CC1 do in these assays?
FECH inh: inactive

How did CCCc1cc(=O)n2[nH]c(CNc3cc(Cl)ccc3C)nc2n1 do in these assays?
FECH inh: active

Results for Cc1ccc(C(=O)N(Cc2nc3nc(C)cc(C)n3n2)c2cccc(Cl)c2)cc1 ?
FECH inh: inactive

How did CCCNCc1cc(=O)n2[nH]c(-c3ccc(C(C)(C)C)cc3)nc2n1 do in these assays?
FECH inh: inactive

Results for Cc1cccc(C(=O)Nc2nc3n(n2)C(c2c(F)cccc2Cl)C=C(c2ccc(Cl)cc2)N3)c1 (stereo not drawn) ?
FECH inh: active

Results for CCC1=C(c2ccc(OC)cc2)S(=O)(=O)N(CC(=O)NCc2cccc(Br)c2)C1=O ?
FECH inh: inactive

How did CCc1c(C)nc2ncnn2c1Sc1ccccc1NC(=O)c1ccc(OC)cc1 do in these assays?
FECH inh: inactive

How did CCC(=O)Nc1ccccc1-c1nnc(SCC(=O)Nc2ccccc2Cl)[nH]c1=O do in these assays?
FECH inh: inactive

What do the screens show for `COc1ccc(CNC(=O)CSc2cc(N3CCCCC3)ncn2)cc1`?
FECH inh: inactive

How did COc1ccc(-n2ccnc2-c2nccn2CC(C)(C)OC)cc1 do in these assays?
FECH inh: inactive

How did CCN1C(SCC(=O)N2CCN(c3ccccc3F)CC2)=NS(=O)(=O)c2ccccc21 do in these assays?
FECH inh: inactive

What do the screens show for `CCCNC(=O)c1[nH]cnc1C(=O)NCCc1c[nH]c2ccccc12`?
FECH inh: inactive

Results for CC(=O)N[C@@H](C)C(=O)NCc1cc(C)cc2c(C)c(-c3ccccc3)[nH]c12 ?
FECH inh: inactive

How did Cc1ncc(-c2c(-c3ccccc3)ncn2CCCOc2cccnc2)[nH]1 do in these assays?
FECH inh: inactive

What do the screens show for `CCOc1c(N2CCc3ccccc32)c(=O)c1=O`?
FECH inh: inactive

What do the screens show for `CCc1cc(Sc2ccc(NC(C)=O)cc2)n2ncnc2n1`?
FECH inh: inactive

What do the screens show for `O=C(CN1CCCCCC1)NCCc1nc(-c2cccnc2)n[nH]1`?
FECH inh: inactive

What do the screens show for `Cc1ccc(C2=CC(c3ccc(F)cc3)n3nc(NC(=O)c4ccccc4)nc3N2)cc1` (stereo not drawn)?
FECH inh: inactive

Results for COc1ccc(C)cc1NC(=O)NCCc1nc2cccnc2n1C1CCCCC1 ?
FECH inh: inactive

Results for CC(C)(C)c1ccc(CN2C(=O)N(c3cc(F)ccc3F)S(=O)(=O)c3ccccc32)cc1 ?
FECH inh: inactive

Results for COC(=O)c1ccc(OC)c(CN2CCCN(Cc3cccc(F)c3)S2(=O)=O)c1 ?
FECH inh: inactive

Results for CCc1nc(CN2CCN(c3ncnc4c(C)csc34)CC2)c(C)[nH]1 ?
FECH inh: inactive

Results for COc1nccnc1N1CCC(N2CCCC(C(=O)N3CCOCC3)C2)CC1 (stereo not drawn) ?
FECH inh: inactive

What do the screens show for `Cc1ccc(OCC2CCCN(Cc3cc(C#CCO)cs3)C2)cc1` (stereo not drawn)?
FECH inh: inactive

How did O=C(CCC(=O)N1CCN(CC2CCCO2)CC1)NC1CCCC1 (stereo not drawn) do in these assays?
FECH inh: active

How did COCC(=O)N1CCCN(C(=O)c2ccc(F)c(OC)c2F)CC1 do in these assays?
FECH inh: inactive

What do the screens show for `COc1cccc(C(=O)Nc2cc(C)nn2-c2ncnc3c2cnn3-c2ccccc2)c1OC`?
FECH inh: inactive

Results for CCc1nc2nc(C)cc(N3CCN(c4ccccc4F)CC3)n2n1 ?
FECH inh: inactive

Results for CC(C)(C)c1ccc(-c2nc3nc(CNc4ccccc4)cc(=O)n3[nH]2)cc1 ?
FECH inh: active

How did O=C(Nc1nc2n(n1)C(c1ccc(F)cc1)C=C(c1ccccc1)N2)c1ccc(Cl)cc1 (stereo not drawn) do in these assays?
FECH inh: inactive

Results for Cc1cc(C)n(CC2(CNc3nc(C4CCCC4)nc4c3CNC4)CC2)n1 ?
FECH inh: inactive

How did C=CCC1(CC=C)CCCN1C(=O)C1(N)CC1 do in these assays?
FECH inh: inactive

What do the screens show for `CCOC(=O)c1cc2ccsc2n1CC(=O)Nc1c(C)cc(C)cc1C`?
FECH inh: active
